For nine molecules, binding signal results are on record in publication PMC12864922, “TDP-43 directly inhibits mRNA accumulation in neurites through modulation of mRNA stability”.

B1: ENSMUSG00000043670.234|Diras1 (ssRNA)
RNA: GGGAGUUCUACAGUCCGACGAUCGCUUCGAUAUCCGCAUGCUAUAUGGCUCUGUGUUUUCAGGGGUGGGUGACACAGGCCUGUCUGAUGAGCACCAGGUCUGUUCCAGGCUGUGGCAAGCUGGCUCCUGGCUCAGAAGUGACAAAGCUGCAGUACAGAGGCCUCAGUGUGAGGUCAUCACCUCACAGUGGCUACAGACCAGGCUGUGGCCUGAGUGAGCUGGAACCUCUGGGGUGGGGACGAGAAAGAGAGAGGGAGAGAGAGGGGGGAGAGUGAGUGUGUGUGUGUGAAGGGGGAGAGUGUGCUCUUGCGGUCGCACUAGUGUGGAAUUCUCGGGUGUCAAGG
B2: ENSMUSG00000043670.237|Diras1|105:109;215:227;238:244 (ssRNA)
RNA: GGGAGUUCUACAGUCCGACGAUCGCUUCGAUAUCCGCAUGCUAGGGGUGGGUGACACAGGCCUGUCUGAUGAGCACCAGGUCUGUUCCAGGCUGUGGCAAGCUGGCUCCUGGCUCAGAAGUGACAAAGCUGCAGUACAGAGGCCUCACACACAGGUCAUCACCUCACAGUGGCUACAGACCAGGCUGUGGCCUGAGUGAGCUGGAACCUCUGGGGUGGGGACGAGAAAGAGAGAGGGAGAGAGAGGGGGGAGAGUGACACACACACACACAAGGGGGAGACACACACGGGGAAGAGUGAGAGACUCUUGCGGUCGCACUAGUGUGGAAUUCUCGGGUGUCAAGG
B3: ENSMUSG00000043670.236|Diras1|111:115;221:233;244:250 (ssRNA)
RNA: GGGAGUUCUACAGUCCGACGAUCGCUUCGAUAUCCGCAUGCUAUUUUCAGGGGUGGGUGACACAGGCCUGUCUGAUGAGCACCAGGUCUGUUCCAGGCUGUGGCAAGCUGGCUCCUGGCUCAGAAGUGACAAAGCUGCAGUACAGAGGCCUCACACACAGGUCAUCACCUCACAGUGGCUACAGACCAGGCUGUGGCCUGAGUGAGCUGGAACCUCUGGGGUGGGGACGAGAAAGAGAGAGGGAGAGAGAGGGGGGAGAGUGACACACACACACACAAGGGGGAGACACACACGGGGAAGAGUCUCUUGCGGUCGCACUAGUGUGGAAUUCUCGGGUGUCAAGG
B4: ENSMUSG00000043670.241|Diras1|81:85;191:203;214:220;245:253 (ssRNA)
RNA: GGGAGUUCUACAGUCCGACGAUCGCUUCGAUAUCCGCAUGCUAGAUGAGCACCAGGUCUGUUCCAGGCUGUGGCAAGCUGGCUCCUGGCUCAGAAGUGACAAAGCUGCAGUACAGAGGCCUCACACACAGGUCAUCACCUCACAGUGGCUACAGACCAGGCUGUGGCCUGAGUGAGCUGGAACCUCUGGGGUGGGGACGAGAAAGAGAGAGGGAGAGAGAGGGGGGAGAGUGACACACACACACACAAGGGGGAGACACACACGGGGAAGAGUGAGAGAGAUAGAGUCAUACACACAGAGGGACUCUUGCGGUCGCACUAGUGUGGAAUUCUCGGGUGUCAAGG
B5: ENSMUSG00000043670.233|Diras1 (ssRNA)
RNA: GGGAGUUCUACAGUCCGACGAUCGCUUCGAUAUCCGCAUGCUAUGUCUGUAUGGCUCUGUGUUUUCAGGGGUGGGUGACACAGGCCUGUCUGAUGAGCACCAGGUCUGUUCCAGGCUGUGGCAAGCUGGCUCCUGGCUCAGAAGUGACAAAGCUGCAGUACAGAGGCCUCAGUGUGAGGUCAUCACCUCACAGUGGCUACAGACCAGGCUGUGGCCUGAGUGAGCUGGAACCUCUGGGGUGGGGACGAGAAAGAGAGAGGGAGAGAGAGGGGGGAGAGUGAGUGUGUGUGUGUGAAGGGGGAGCUCUUGCGGUCGCACUAGUGUGGAAUUCUCGGGUGUCAAGG
B6: ENSMUSG00000043670.232|Diras1 (ssRNA)
RNA: GGGAGUUCUACAGUCCGACGAUCGCUUCGAUAUCCGCAUGCUAGUGGUGUGUCUGUAUGGCUCUGUGUUUUCAGGGGUGGGUGACACAGGCCUGUCUGAUGAGCACCAGGUCUGUUCCAGGCUGUGGCAAGCUGGCUCCUGGCUCAGAAGUGACAAAGCUGCAGUACAGAGGCCUCAGUGUGAGGUCAUCACCUCACAGUGGCUACAGACCAGGCUGUGGCCUGAGUGAGCUGGAACCUCUGGGGUGGGGACGAGAAAGAGAGAGGGAGAGAGAGGGGGGAGAGUGAGUGUGUGUGUGUGAAGCUCUUGCGGUCGCACUAGUGUGGAAUUCUCGGGUGUCAAGG
B7: ENSMUSG00000043670.242|Diras1|75:79;185:197;208:214;239:247 (ssRNA)
RNA: GGGAGUUCUACAGUCCGACGAUCGCUUCGAUAUCCGCAUGCUACACCAGGUCUGUUCCAGGCUGUGGCAAGCUGGCUCCUGGCUCAGAAGUGACAAAGCUGCAGUACAGAGGCCUCACACACAGGUCAUCACCUCACAGUGGCUACAGACCAGGCUGUGGCCUGAGUGAGCUGGAACCUCUGGGGUGGGGACGAGAAAGAGAGAGGGAGAGAGAGGGGGGAGAGUGACACACACACACACAAGGGGGAGACACACACGGGGAAGAGUGAGAGAGAUAGAGUCAUACACACAGAGGGAGGGAGACUCUUGCGGUCGCACUAGUGUGGAAUUCUCGGGUGUCAAGG
B8: ENSMUSG00000043670.238|Diras1|99:103;209:221;232:238 (ssRNA)
RNA: GGGAGUUCUACAGUCCGACGAUCGCUUCGAUAUCCGCAUGCUAGGUGACACAGGCCUGUCUGAUGAGCACCAGGUCUGUUCCAGGCUGUGGCAAGCUGGCUCCUGGCUCAGAAGUGACAAAGCUGCAGUACAGAGGCCUCACACACAGGUCAUCACCUCACAGUGGCUACAGACCAGGCUGUGGCCUGAGUGAGCUGGAACCUCUGGGGUGGGGACGAGAAAGAGAGAGGGAGAGAGAGGGGGGAGAGUGACACACACACACACAAGGGGGAGACACACACGGGGAAGAGUGAGAGAGAUAGACUCUUGCGGUCGCACUAGUGUGGAAUUCUCGGGUGUCAAGG
B9: ENSMUSG00000043670.240|Diras1|87:91;197:209;220:226;251:259 (ssRNA)
RNA: GGGAGUUCUACAGUCCGACGAUCGCUUCGAUAUCCGCAUGCUACUGUCUGAUGAGCACCAGGUCUGUUCCAGGCUGUGGCAAGCUGGCUCCUGGCUCAGAAGUGACAAAGCUGCAGUACAGAGGCCUCACACACAGGUCAUCACCUCACAGUGGCUACAGACCAGGCUGUGGCCUGAGUGAGCUGGAACCUCUGGGGUGGGGACGAGAAAGAGAGAGGGAGAGAGAGGGGGGAGAGUGACACACACACACACAAGGGGGAGACACACACGGGGAAGAGUGAGAGAGAUAGAGUCAUACACACACUCUUGCGGUCGCACUAGUGUGGAAUUCUCGGGUGUCAAGG

In all, about 9,900 sequences were measured (“r (bound/input frequency ratio)”: median about 0.7, highest 2% from about 6.5 on). This is one part of a sample in which the highest values are shown more often than they occur.

TDP-43, sequence (Q13148 whole entry): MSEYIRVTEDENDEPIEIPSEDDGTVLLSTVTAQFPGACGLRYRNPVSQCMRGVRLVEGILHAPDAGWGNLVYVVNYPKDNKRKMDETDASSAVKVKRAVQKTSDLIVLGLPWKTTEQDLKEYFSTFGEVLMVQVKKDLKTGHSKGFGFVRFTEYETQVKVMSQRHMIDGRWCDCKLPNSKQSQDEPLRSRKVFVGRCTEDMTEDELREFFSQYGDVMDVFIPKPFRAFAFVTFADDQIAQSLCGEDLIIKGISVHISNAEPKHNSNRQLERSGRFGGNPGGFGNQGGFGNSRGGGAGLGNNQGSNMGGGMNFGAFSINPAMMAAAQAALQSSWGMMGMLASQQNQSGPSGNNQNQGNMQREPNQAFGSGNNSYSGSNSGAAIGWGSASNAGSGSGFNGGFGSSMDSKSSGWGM

In the assay the target is TDP-43 (Homo sapiens, UniProt Q13148 1-414). The assay can be described thus: RNA Bind-n-Seq with designed 260-mer pool; 25 mM Tris-HCl, 150 mM KCl, 3 mM MgCl2, BSA (printed 500 mg/mL), 20 units/mL SUPERase IN; pH not stated; 500 nM RNA pool, 1 h, 4 C; TDP-43 5, 50, 500 nM; high values mean tight binding. The note with it: protein: recombinant; tags: SBP (GST cleaved off with PreScission; pGEX-GST-SBP). The method, boiled down:
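Streptavidin beads captured recombinant SBP-tagged TDP-43 at 5, 50 or 500 nM, and the beads were incubated for 1 h at 4 °C with 500 nM of an in vitro-transcribed pool of 260-nt 3′ UTR oligos in 25 mM Tris-HCl, 150 mM KCl, 3 mM MgCl2, BSA and SUPERase IN. After washing, bound RNA was eluted with biotin, reverse transcribed, PCR-amplified and sequenced. Binding is reported as R, the mapped-read-normalized abundance of each oligo in the bound sample divided by its abundance in the input. Two independent protein batches served as duplicates.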
Turning to B1, the binding signal is 6.5 R (bound/input frequency ratio).

For B2, the binding signal is 9.04 R (bound/input frequency ratio).

Regarding B3, the binding signal was 3.82 R (bound/input frequency ratio).

Regarding B4, the binding signal was 4.89 R (bound/input frequency ratio).

Take B5: the binding signal was 7.61 R (bound/input frequency ratio).

For the molecule B6, the binding signal is 6.45 R (bound/input frequency ratio).

Consider B7, for which the binding signal was 12.1 R (bound/input frequency ratio).

In the case of B8, the binding signal was 4.05 R (bound/input frequency ratio).

Take B9: the binding signal was 3.45 R (bound/input frequency ratio).
